In PubChem BioAssay AID1159580 (chemical genetic matrix, 2015):
Several values for one entry are separate records, joined by “and”; a condition that tells them apart may be missing. Identical values can stand only once. About 2,000 (36%) of roughly 5,500 compounds were called active. Roughly 18% stayed inconclusive and do not appear here. Rule as the data show it: active = normalized growth mostly below about 0.91 (no sharp cut-off); inconclusive = no clear call, values can overlap the other calls; inactive = mostly above about 0.92. Some of the results follow.

Experiment: chemical genetic growth profiling, strain panel (AID 1159580);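 also: tested at 20 µM; growth read once vehicle control cultures reached saturation at 30 °C; 1 = growth at the plate median or of vehicle wells; lower values mean less growth of the strain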
Settings: S. cerevisiae deletion strains, growth OD

Measured: normalized growth

CC(C)CCCC(C)[C@H]1CCC2C3CC=C4C[C@@H](O)CC[C@]4(C)C3CC[C@@]21C (some centres undefined)
inactive: locus YAL021C, strain ccr4, stronger effect = lower value 0.974 | locus YAL026C, strain drs2, stronger effect = lower value 0.96 | locus YAL030W, strain snc1, stronger effect = lower value 0.979 | locus YBL061C, strain skt5, stronger effect = lower value 0.99 | locus YBR009C, strain hhf1, stronger effect = lower value 0.986 | locus YBR021W, strain FUR4, stronger effect = lower value 1.01 | locus YBR023C, strain chs3, stronger effect = lower value 0.989 | locus YBR171W, strain sec66, stronger effect = lower value 0.987 | locus YBR229C, strain ROT2, stronger effect = lower value 1.01 | locus YBR231C, strain swc5, stronger effect = lower value 0.989 | locus YBR279W, strain paf1, stronger effect = lower value 0.951 | locus YCL011C, strain gbp2, stronger effect = lower value 0.972 | locus YCL016C, strain dcc1, stronger effect = lower value 0.994 | locus YCL029C, strain bik1, stronger effect = lower value 0.979 | locus YCL061C, strain MRC1, stronger effect = lower value 0.985 | locus YCL069W, strain vba3, stronger effect = lower value 0.964 | locus YCR088W, strain abp1, stronger effect = lower value 0.992 | locus YDL005C, strain med2, stronger effect = lower value 0.976 | locus YDL035C, strain GPR1, stronger effect = lower value 1.03 | locus YDL040C, strain nat1, stronger effect = lower value 0.986 | locus YDL074C, strain BRE1, stronger effect = lower value 1.03 | locus YDL101C, strain DUN1, stronger effect = lower value 1.01 | locus YDL134C, strain PPH21, stronger effect = lower value 1.03 | locus YDL185W, strain tfp1, stronger effect = lower value 0.994 | locus YDL192W, strain arf1, stronger effect = lower value 0.992 | locus YDR001C, strain nth1, stronger effect = lower value 0.981 | locus YDR069C, strain doa4, stronger effect = lower value 0.966 | locus YDR101C, strain arx1, stronger effect = lower value 0.962 | locus YDR137W, strain rgp1, stronger effect = lower value 0.916 | locus YDR159W, strain sac3, stronger effect = lower value 0.963 | locus YDR162C, strain NBP2, stronger effect = lower value 1 | locus YDR195W, strain ref2 0.957 | locus YDR297W, strain sur2, stronger effect = lower value 0.985 | locus YDR318W, strain mcm21, stronger effect = lower value 1.01 | locus YDR334W, strain swr1, stronger effect = lower value 0.964 | locus YDR335W, strain msn5, stronger effect = lower value 0.996 | locus YDR388W, stronger effect = lower value 0.988 | locus YDR392W, strain spt3, stronger effect = lower value 0.935 | locus YDR502C, strain sam2, stronger effect = lower value 0.974 | locus YEL003W, strain gim4, stronger effect = lower value 0.982 | locus YEL037C, strain rad23, stronger effect = lower value 0.953 | locus YEL061C, strain CIN8 (second series), stronger effect = lower value 0.965 | locus YEL061C, strain CIN8, stronger effect = lower value 1.01 | locus YER015W, strain faa2, stronger effect = lower value 0.995 | locus YER016W, strain bim1, stronger effect = lower value 0.987 | locus YER110C, stronger effect = lower value 0.991 | locus YER111C, strain swi4, stronger effect = lower value 0.985 | locus YER155C, strain BEM2 (second series), stronger effect = lower value 0.984 | locus YER155C, strain BEM2, stronger effect = lower value 1.01 | locus YER167W, strain BCK2, stronger effect = lower value 1 | locus YFR010W, strain ubp6, stronger effect = lower value 0.961 | locus YGL078C, strain dbp3, stronger effect = lower value 0.996 | locus YGL086W, strain mad1, stronger effect = lower value 0.991 | locus YGL167C, strain pmr1, stronger effect = lower value 0.99 | locus YGL173C, strain kem1, stronger effect = lower value 0.984 | locus YGL227W, strain vid30, stronger effect = lower value 0.99 | locus YGL240W, strain doc1, stronger effect = lower value 0.986 | locus YGL248W, strain PDE1, stronger effect = lower value 1.03 | locus YGL253W, strain hxk2, stronger effect = lower value 0.976 | locus YGR078C, strain PAC10, stronger effect = lower value 1.01 | locus YGR135W, strain pre9, stronger effect = lower value 1 | locus YGR252W, strain gcn5, stronger effect = lower value 0.978 | locus YHR013C, strain ard1, stronger effect = lower value 0.96 | locus YHR027C, strain rpn1, stronger effect = lower value 0.997 | locus YHR030C, strain SLT2, stronger effect = lower value 1.01 and 1.02 | locus YHR079C, strain IRE1 (second series), stronger effect = lower value 0.997 | locus YHR079C, strain IRE1, stronger effect = lower value 1.01 | locus YHR094C, strain hxt1, stronger effect = lower value 0.988 | locus YHR129C, strain ARP1, stronger effect = lower value 0.999 | locus YHR142W, strain chs7, stronger effect = lower value 0.956 | locus YHR200W, strain rpn10, stronger effect = lower value 0.995 | locus YIL066C, strain RNR3, stronger effect = lower value 1.01 | locus YIL073C, strain SPO22, stronger effect = lower value 1 | locus YIL125W, strain kgd1, stronger effect = lower value 0.99 | locus YIR030C, strain dcg1, stronger effect = lower value 0.987 | locus YJL092W, strain hpr5, stronger effect = lower value 0.992 | locus YJL095W, strain BCK1 (second series), stronger effect = lower value 0.987 | locus YJL095W, strain BCK1, stronger effect = lower value 1.04 and 1.01 | locus YJL115W, strain asf1, stronger effect = lower value 0.981 | locus YJL129C, strain trk1, stronger effect = lower value 0.968 | locus YJL134W, strain LCB3, stronger effect = lower value 1.01 | locus YJL154C, strain vps35, stronger effect = lower value 0.981 | locus YJL164C, strain tpk1, stronger effect = lower value 0.985 | locus YJL166W, strain qcr8, stronger effect = lower value 0.985 | locus YJL168C, strain set2, stronger effect = lower value 1 | locus YJL187C, strain SWE1 (second series), stronger effect = lower value 1.01 | locus YJL187C, strain SWE1, stronger effect = lower value 0.974 | locus YJR043C, strain POL32, stronger effect = lower value 1.01 | locus YJR066W, strain TOR1, stronger effect = lower value 0.987
